According to PubChem BioAssay (NCATS):
Inconclusive results are not listed. Unmarked numbers belong to inactive results. The source made the active and inactive calls. Calls follow the shape of the dose curve; as a rule, active = well fitted inhibition curve with a large enough effect; inconclusive = small, poorly fitted or top-dose-only effect, or effect the other way; inactive = no such curve, though single readings can be large or run the other way.

Assay: Quantitative high throughput screen for delayed death inhibitors of the malarial parasite plastid, 96 hour incubation (AID 488745); also: nearly all actives have a fitted effect of over 70% in size
Settings: Plasmodium falciparum growth; series mostly up to 28.7 µM; activity change, negative = inhibition: at the top concentration
Excerpt: NIH Molecular Libraries Probe Production Network [MLPCN]
NIH Chemical Genomics Center [NCGC]
Assay Provider: David Fidock and Eric Ekland, Columbia University
The goal of this screen is to discover new antimalarial compounds that act by inhibiting the development of the apicoplast in the malarial parasite Plasmodium falciparum. The biochemical processes that make this organelle essential for erythrocytic stage parasites are not well understood. However, antibiotics such as azithromycin and tetracycline, which target the apicoplast translational machinery, have a potent antimalarial effect.
We have developed a cell-based assay that measures parasite growth based on the expression of an integrated copy of a firefly luciferase reporter. To detect small molecules that cause this 'delayed death' phenotype, erythrocytes infected with the luciferase-expressing parasites were incubated with compounds for either one or two generations, corresponding to 48 and 96 hours, respectively. Compounds that inhibit parasite growth in the second generation, but not the first, should be enriched in antimalarials that target the apicoplast. Growth inhibition is detected by a decrease in luciferase activity
Four microliters of culture medium (RPMI 1640 with 0.5% w/v Albumax (GIBCO), 24 mM sodium bicarbonate and 10 ug/mL gentamycin) were dispensed by a Multi-drop Combi into white solid 1536-well plates (Grenier) and 23 nL compound was added by a pin tool. Four microliters of infected erythrocytes (2% hematocrit, 0.1% parasitemia final concentration) in culture medium were dispensed and the plates incubated for 96 hours at 37 C in 5% CO2. Two microliters of luciferase detection reagent was added and luminescence was detected by a ViewLux (PerkinElmer) reader
% is scaled to controls: 0 for no effect and ±100 for the full control effect; potency is read from the fitted curve at half-maximal effect.

| SMILES | activity change, negative = inhibition [%] | Potency |
| --- | --- | --- |
| COc1ccc2c(c1)c(CC(=O)N1CCOCC1)c(C)n2C(=O)c1ccc(Cl)cc1 | -36.2 |  |
| COc1cc2c(cc1C(F)(F)F)N(C(=O)Nc1cc(F)cc(-c3cccnc3)c1)CC2 |  | 1.85 µM (active) |
| Cc1cccc(C)c1NC(=O)C[N+](C)(C)C | -1.22 |  |
| S=C(Nc1ccccc1)Nc1nccs1 |  | 9.28 µM (active) |
| Cn1cnc2c(NC3CCCC3)ncnc21 | -0.546 |  |
| COC(=O)c1c(-c2cc(OC)c(OC)c(OC)c2)c2ccnc(OCc3ncccn3)c2c(=O)n1Cc1ccnc(C)c1 |  | 5.86 µM (active) |
| O=C(Nc1cc(C(=O)Nc2ccc(S(=O)(=O)O)cc2S(=O)(=O)O)cc(C(=O)Nc2ccc(S(=O)(=O)O)cc2S(=O)(=O)O)c1)Nc1cc(C(=O)Nc2ccc(S(=O)(=O)O)cc2S(=O)(=O)O)cc(C(=O)Nc2ccc(S(=O)(=O)O)cc2S(=O)(=O)O)c1 | 16.2 |  |
| NCCCCCCNS(=O)(=O)c1cccc2c(Cl)cccc12 | -9.94 |  |
| NCCNS(=O)(=O)c1cccc2cnccc12 | -19 |  |
| O=C(O)c1cc(=O)c2ccc(Cl)cc2[nH]1 | -3.39 |  |
| COc1[nH]c2ccc(F)cc2c1C(=O)OCC1CCN(CCNS(C)(=O)=O)CC1 |  | 14.7 µM (active) |
| CC(N)=NCc1cccc(CN)c1 | -18.9 |  |
| O=Nc1c(-c2c(O)[nH]c3ccccc23)[nH]c2ccccc12 |  | 1.17 µM (active) |
| CCCCCCCCCCCCC/C=C/[C@@H](O)[C@@H](N)CO | 1.9 |  |
| O=C(OCCN1CCCCC1)c1c[nH]c2ccccc12 | -1.51 |  |
| C/C=C1\C(=O)CC2C3CCC4=CC(=O)CC[C@]4(C)C3CC[C@]12C (stereo partly specified) | -65.2 |  |
| CCCn1c(=O)c2[nH]c(-c3ccc(OCC(=O)Nc4ccc(C#N)cc4)cc3)nc2n(CCC)c1=O | 17.6 |  |
| O=S(=O)(NCCNC/C=C/c1ccc(Br)cc1)c1cccc2cnccc12 | -104 |  |
| NC(CCC(=O)NCS(=O)(=O)O)C(=O)O (stereo unspecified) | 5.92 |  |
| C1CCC(N=C(NC23CC4CC(CC(C4)C2)C3)N2CCOCC2)CC1 | 1.46 |  |
| COc1ccccc1NC(=O)Nc1nc(-c2cccnc2)nc2ccccc12 | -3.28 |  |
